# Screens deposited in PubChem BioAssay by National Center for Advancing Translational Sciences (NCATS).
# This excerpt belongs to a sample that is enriched for hits.
# nsP2pro primary: Primary qHTS for inhibitors of NSP2Pro chikungunya virus (CHIKV). Polyprotein P1234 (Chikungunya virus (strain S27-African prototype)), Q8JUX6. FRET peptide cleavage, nsP2pro, fluorescence 1 h. Potency, µM (titrated, usually from 24.9 µM), without a hit: at the highest dose activity change, negative = inhibition, actives largely listed as inhibitors. actives 1.1% (n = 31,000). AID 1964107, 2024; also: nearly all actives have a fitted effect of over 60% in size
#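 Purified recombinant nsP2pro (150 nM final) in 10 mM Tris-HCl pH 8.0 with 0.01% Tween 20 was preincubated 15 min at room temperature with compound (7 concentrations, up to 25 uM). FRET peptide 2 substrate (2.5 uM final) was then added; fluorescence was read after 1 h.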
# CHIKV nsP2 cell: Secondary cell base assay for inhibitors of NSP2Pro Chikungunya virus (CHIKV); Potency, µM (series often up to 51.1 µM), for the others: at the top dose activity change, negative = inhibition, most hits filed as inhibitors; actives 10% (n = 450); AID 1964100, 2024; cell-based CHIKV nsP2 protease reporter assay; shares compounds with nsP2pro primary; also: nearly all actives have a fitted effect of over 70% in size
# CHIKV NSP2 FL: Selectivity profile for inhibitors of NSP2Pro chikungunya virus (CHIKV): Full length NSP2 enzyme counterscreen (CHIKV-NSP2). actives 39% (n = 410). Potency, µM (titrated, usually from 50.7 µM), without a hit: at the top dose activity change, negative = inhibition, usual class: inhibitors. Full-length CHIKV NSP2 protease enzymatic counterscreen. AID 1964101, 2024. shares compounds with nsP2pro primary; also: nearly all actives have a fitted effect of over 65% in size
# Furin counterscr: Selectivity profile for inhibitors of NSP2Pro chikungunya virus (CHIKV): Human furin counterscreen; shares compounds with nsP2pro primary; Recombinant human furin enzymatic counterscreen, fluorogenic substrate; Potency, µM (highest dose often 50.6 µM), for the others: at the highest dose activity change, negative = inhibition, most hits filed as inhibitors; actives 6% (n = 410)
# NS23 peptide cs: Selectivity profile for inhibitors of NSP2Pro chikungunya virus (CHIKV): Endogenous NS2/3 peptide Counterscreen; shares compounds with nsP2pro primary; Purified CHIKV nsP2 protease, endogenous NS2/3 peptide cleavage; Potency, µM (doses to about 51 µM), for inactives: top-dose activity change, negative = inhibition, hits mostly inhibitors; actives 34% (n = 410); AID 1964103, 2024; also: nearly all actives have a fitted effect of over 55% in size
# Papain counter: Selectivity profile for inhibitors of NSP2Pro chikungunya virus (CHIKV): Papain Counterscreen | shares compounds with nsP2pro primary | purified papain protease activity, enzymatic inhibition | Potency, µM (top dose mostly 51 µM), for inactives: top-dose activity change, negative = inhibition, hits mostly inhibitors | actives 5% (n = 410)
# nsP2pro confirm: Confirmatory qHTS for inhibitors of NSP2Pro chikungunya virus (CHIKV) | actives 43% (n = 410) | Potency, µM (highest dose often 25.5 µM), without a hit: top-dose activity change, negative = inhibition, actives largely listed as inhibitors | shares compounds with nsP2pro primary | CHIKV nsP2 protease enzymatic activity, qHTS | AID 1964105, 2024; also: nearly all actives have a fitted effect of over 75% in size
# HCV NS3 counter: Selectivity profile for inhibitors of NSP2Pro chikungunya virus (CHIKV): NS34A-HCV Counterscreen; shares compounds with nsP2pro primary; actives 20% (n = 410); AID 1964106, 2024; Potency, µM (highest dose often 50.9 µM), most hits filed as inhibitors; HCV NS3/4A protease biochemical counterscreen; also: nearly all actives have a fitted effect of over 55% in size
# Starred values were filed as active, the others as inactive; i = inactive; ? = inconclusive; [ ] = remark or other dose. Calls follow the shape of the full dose curve. % is scaled to controls: 0 for no effect and ±100 for the full control effect; potency is read from the fitted curve at half-maximal effect.
SMILES,nsP2pro primary,others
COc1ccc(CNS(=O)(=O)c2cc(-c3[nH]ncc3C(=O)N3CCCC3)oc2C)cc1,7.1µM*,CHIKV nsP2 cell=6%;CHIKV NSP2 FL=?;Furin counterscr=-7%;NS23 peptide cs=-4%;Papain counter=-6%;nsP2pro confirm=-8%;HCV NS3 counter=?
O=C(NCc1ccco1)NC1CCc2nnc(C3CC3)n2CC1 (stereo not given),-25%,
CC1NC(=O)CCCNC(=O)C(Cc2c[nH]c3ccccc23)NC(=O)C(C)NC(=O)C(C(C)C)NC(=O)C(C(C)c2ccccc2)NC(=O)C(C(C)C)NC1=O (stereo not given),16%[10 µM],
CNCC(=O)OCc1cccnc1N(C)C(=O)OC(C)[n+]1cnn(C[C@](O)(c2cc(F)ccc2F)[C@@H](C)c2nc(-c3ccc(C#N)cc3)cs2)c1 (stereo not given in full),14%,
CC(C)CCNC(=O)[C@H](CC(C)C)NC(=O)[C@H]1O[C@@H]1C(=O)NCc1cccc(C#N)c1,2.5µM*,CHIKV nsP2 cell=?;CHIKV NSP2 FL=6.5µM*;Furin counterscr=1%;NS23 peptide cs=5.8µM*;Papain counter=2.6µM*;nsP2pro confirm=2.5µM*;HCV NS3 counter=i
CCOC(=O)c1ccc(N2CCN(c3cccc(Cl)c3)CC2)c(NC(=O)Nc2ccc(Cl)cc2)c1,7%,
CC#CC(=O)N1CCC[C@H]1c1nc(-c2ccc(C(=O)Nc3ccccn3)cc2)c2c(N)nccn12,39%[10 µM],
O=c1cc(-c2ccc(O)c(O)c2O)oc2ccccc12,-16%,
COC(=O)N(C)Cc1cccc(N2CCN(C(=O)OC(C)(C)C)CC2)c1F,2%,
Cc1nc2cc(S(=O)(=O)N3CCOCC3)ccc2n1CCNC(=O)C1CC1,4%,
O=C(c1ccc(C2CCCNC2)cc1)N1CCN(c2ccncc2)CC1 (stereo not given),i,
COc1ccc(CC(=O)Nc2ccc(S(=O)(=O)Nc3cc(C)on3)cc2)cc1C,3%,
O=C(NCCc1ccc(Cl)cc1)C1CCc2nnc(CN[S+](=O)([O-])c3ccccc3Cl)n21 (stereo not given),i,
CCCNC(=O)N[C@@H]1CCC[C@@H](C(=O)N(CC)CC)CC(=O)N(C)C1,5.6µM*,CHIKV nsP2 cell=9%;CHIKV NSP2 FL=24µM*;Furin counterscr=?;NS23 peptide cs=17µM*;Papain counter=-3%;nsP2pro confirm=8.2µM*;HCV NS3 counter=?
CCOC(=O)c1cnc2ccc(OCC)cc2c1N1CCN(c2ccccc2F)CC1,-11%,
CCn1ccnc1CNC(=O)c1cc(OC)ccc1OC1CCN(C(=O)C2CC2)CC1,i,
CC(C)(C)n1nc(-c2ccc(Cl)cc2)c2c(N)ncnc21,19%,
CC(C)(O)CCc1ccc(CN2CCN([C@H]3CCCC[C@@H]3O)CC2)cc1,4%,
CC(C)C[C@H](NC(=O)CNC(=O)OCc1ccccc1)C(=O)N[C@@H](Cc1ccccc1)C(=O)CCl,-25%,
C=C1C(=O)O[C@@H]2[C@H]1CC(=O)[C@H](C)[C@@](O)(C(=O)/C=C/C)[C@H]2OC(=O)C(C)CC (stereo not given in full),?,CHIKV nsP2 cell=?;CHIKV NSP2 FL=?;Furin counterscr=5%[33.5 µM];NS23 peptide cs=13µM*;Papain counter=-5%[33.5 µM];nsP2pro confirm=?;HCV NS3 counter=i
N#Cc1ccc(-c2ccc(-c3nc4ccccc4c(=O)[nH]3)o2)cc1,1%,
CCCCC1CCC(c2nc(-c3ccncc3)no2)CC1 (stereo not given),8%,
COc1cccc(CN2CCC(Oc3ccc(-c4noc(C5CC5)n4)cc3)C2)c1 (stereo not given),-2%,
COc1cccc(CNc2ccc(S(=O)(=O)Nc3ccc(C)nc3)cc2)c1O,3%,
CCc1nc2ccc(C(=O)N3CCN(c4cccc(OC)c4)CC3)cc2nc1CC,-13%,
SMILES,nsP2pro primary,others
Cc1nn(C)c(C)c1CCC(=O)NCCc1ncc(C)n1C1CCCCC1,i,
COc1nc2ccc(Br)cc2cc1[C@@H](c1ccccc1)[C@@](O)(CCN(C)C)c1cccc2ccccc12,1.2µM*,CHIKV nsP2 cell=?;CHIKV NSP2 FL=?;Furin counterscr=-13%;NS23 peptide cs=?;Papain counter=-25%;nsP2pro confirm=7.1µM*;HCV NS3 counter=i
Cc1ccccc1C1=CCN(c2ncc(NC(=O)c3ccc(Cl)cc3)cc2C(=O)O)CC1,?,CHIKV nsP2 cell=-5%
CC(C)C(=O)NCC1(N(C)C)CCCCC1,13%,
Cc1cccc(C(=O)Nc2cc3c(cc2N2CCCCC2)n(C)c(=O)n3C)c1,-9%,
CCOC(=O)c1cnn(-c2ccccc2)c1NC(=O)c1cc2nc(-c3ccco3)cc(C(F)(F)Cl)n2n1,11µM*,
O=C(Nc1ccc(C[C@@H]2CC[C@H]([C@H](O)c3ccccc3)N2)cc1)[C@@H]1CCc2nccc(=O)n21,-8%,
CCN(CCn1cccn1)Cc1ccccc1OCC(O)CN1CCCCC1 (stereo not given),-4%,
CC(C)c1nn2c(=O)cc(COC(=O)c3ccc4c(c3)OCO4)nc2s1,-29%,
O=C(NCc1cccnc1)c1cc(CN2CCC(Cc3ccccc3)CC2)on1,i,
COc1ccc(S(=O)(=O)N2CCN(S(=O)(=O)c3ccc(OC)cc3)CC2)cc1,1%,
C=C1[C@@H]2CC[C@@]3(C)[C@H](c4ccoc4)OC(=O)C[C@]13O[C@H]1CC(=O)C(C)(C)[C@H](C(O)C(=O)OC)[C@]12C (stereo not given in full),-18%[10 µM],
Nc1cccc(S(=O)(=O)Nc2cnccc2C(=O)Nc2nc(-c3ccccc3)cs2)c1,i,
O=C(O)c1ccc(-n2cccc2/C=C2\SC(=O)N(Cc3ccccc3Cl)C2=O)cc1,i,
CCCn1cc(-c2ccnc(NC3CCN(Cc4cccnc4)CC3)n2)c(C)n1,i,
Cn1nnnc1Sc1ncnc2scc(Br)c12,i,
O=[N+]([O-])c1ccc(S(=O)(=O)Nc2cnc3ccccc3c2)cc1,6.3µM*,CHIKV nsP2 cell=18%;CHIKV NSP2 FL=3%;Furin counterscr=-6%;NS23 peptide cs=71%;Papain counter=5%;nsP2pro confirm=7%;HCV NS3 counter=i
C=C1C(=O)O[C@@H]2[C@H]1[C@H](O)C[C@]1(C)[C@@H](O)CC=C(C)[C@@H]21,?,CHIKV nsP2 cell=?;CHIKV NSP2 FL=-7%;Furin counterscr=2%;NS23 peptide cs=-11%;Papain counter=-11%;nsP2pro confirm=-17%;HCV NS3 counter=i
O=C(O)c1cc(-c2c(-c3ccccc3)nn3ccccc23)n[nH]c1=O,13%,
